Screens from PubChem.
IkB signaling: IkB Signaling; ABC-DLBCL IkBa-CBG/CBR dual luciferase ratio, 4 h; response scale: scaled: untreated 0%, proteasome inhibitor 100%; Potency, µM (series often up to 57.1 µM); actives 0.04% (n = 110,000); active means well fitted curve in the direction sought with a large enough effect in the signal ratio, not every such curve was filed as active; inconclusive means small, poorly fitted or top-dose-only effect, or a change in a side signal; the % refers to the signal ratio;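 further: the direction sought is a rising ratio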
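In this assay, an IκBα–CBG68 fusion accumulates when IKK-driven degradation is blocked; native CBR normalizes for cell number. OCI-Ly3 cells were treated 4 h with compound and doxycycline, then green and red light read after Chroma-Glo addition.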
p53ts 32C kill: qHTS Screen for Compounds that Selectively Target Cancer Cells with p53 Mutations: Cytotoxicity of p53ts Cells at the Permissive Temperature | AID 924, 2007 | H1299-p53A138V at 32C, ATP luminescence viability, 24 h | actives 0.93% (n = 130,000) | Potency, µM (doses to about 46.1 µM), most hits filed as cytotoxic; further: nearly all actives have a fitted effect of over 55% in size
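Cells: H1299 p53ts (A138V), 600/well, pre-incubated 16–30 h at 37C. Cpd up to 46 uM, 24 h, 32C. Readout: ATPlite luminescence, 20 min RT. Normalization: DMSO vs tamoxifen 100 uM. AC50 by Hill equation.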
p53ts 39C kill: qHTS Screen for Compounds that Selectively Target Cancer Cells with p53 Mutations: Cytotoxicity of p53ts Cells at the Nonpermissive Temperature; H1299-p53A138V viability at 39C, ATP luminescence, 24 h; Potency, µM (doses to about 46.1 µM), actives largely listed as cytotoxic; actives 1.5% (n = 130,000); further: nearly all actives have a fitted effect of over 55% in size
Imprint erasure: qHTS Assay for Compounds that Induce Erasure of Genomic Imprints; AID 1948, 2009; actives 0.02% (n = 110,000); mouse ES Peg3-LacZ reporter, beta-gal luminescence, 40 h; Potency, µM (top dose mostly 60.7 µM), most hits filed as activators
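Imprint erasure is scored as LacZ activity from the silenced maternal Peg3 allele in feeder-free female ES cells cultured 40 h with LIF. Luminescence is normalized to in-plate negative controls and fitted to the Hill equation.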
Numbers stand for hits; n = inactive; u = inconclusive; x = not tested or not shown; [ ] = remark or other dose. In the library only some 1.7% were active in any assay of this set; here they are far more common. Unless noted, the call rests on the fitted dose curve; in most records, active means well fitted curve in the direction sought with a large enough effect; inconclusive means small, poorly fitted or top-dose-only effect, or another doubt; inactive means no such curve, though single readings can be large; an effect the other way counts as inactive or inconclusive.

SMILES | IkB signaling | p53ts 32C kill | p53ts 39C kill | Imprint erasure
COc1ccccc1OCC(O)Cn1c(=N)n(Cc2ccccc2)c2ccccc21 (stereo unspecified) | u | n | n | n
O=C(NCc1cccc(Cl)c1)c1ccc(NC(=O)N2CC3CCCN3c3ccccc32)cc1 (stereo unspecified) | u | n | n | n[10.9 µM]
O=C(CSc1nc2scc(-c3ccco3)c2c(=O)n1-c1ccccc1)NCC1CCCO1 (stereo unspecified) | 7.9µM | n | n | n
COc1cc(Cl)c(NS(=O)(=O)c2cc3[nH]c(=O)c(=O)[nH]c3cc2C)c(OC)c1 | x | n | x | x
CC[C@H](C)C(=O)O[C@@H]1CCC=C2C=C[C@H](C)[C@@H](CC[C@H]3C[C@@H](O)CC(=O)O3)[C@H]21 | n | x | x | x
CN(CCCNC(=O)c1cc2c(Cl)nc3ccccc3c2s1)Cc1ccccc1 | u | n | u | n[10.9 µM]
CN1CCN(CCNC(=O)c2cnn(-c3cccc(Cl)c3)c2C2CCN(C(=O)OC(C)(C)C)CC2)CC1 | n | n | n | n[10.9 µM]
Fc1cccc(CSc2nc3ccncc3[nH]2)c1 | n | 5µM | 10µM | n
CC1=C(/C=C/C(C)=C/C=C/C(C)=C/C(=O)Nc2ccc(O)cc2)C(C)(C)CCC1 | u | u | 16µM | n
Cc1cc(N)c2ccccc2[n+]1CCCCCCCCCCCCCC[n+]1c(C)cc(N)c2ccccc21 | u | u | 13µM | n
O=C(N/N=C/c1cccs1)c1ccc2c(c1)OCO2 | x | 8.9µM | 10µM | x
O=C(Nc1ccccc1F)c1ccc2c(Cl)c3c(nc2c1)CCC3 | u | 1.3µM | 1.6µM | n[10.9 µM]
CCCOc1ccc(N2C(=O)CC(SCCN)C2=O)cc1 (stereo unspecified) | n | 13µM | 10µM | n
Cc1cc(C(=O)Nc2sc3c(c2C#N)CCC(C)C3)no1 (stereo unspecified) | n | n | n | n
Cc1cc(=O)n2[nH]c(-c3ccc(F)cc3)nc2n1 | u | 12.6µM | 10µM | n
CC(C)(C)c1onc(OCP(=O)(O)O)c1C[C@@H](N)C(=O)O | n | n | n | x
CC(C)S(=O)(=O)c1oc(-c2cccs2)nc1S(=O)(=O)c1ccc(F)cc1 | u | u | 3.2µM | n[10.9 µM]
COC(=O)[C@@]1(C)CCC[C@@]2(C)c3ccc(O)c(C(C)C)c3CCC21 (stereo partly specified) | x | u | 20µM | n
CCCCCCCCCCCCC/C=C\[C@H](O)[C@H](N)CO | n | x | x | x
CCCC[C@@H]1C[C@H]1[C@@H](NP(=O)(c1ccccc1)c1ccccc1)c1ccccc1OC | x | u | 25µM | n
CCN1CCN(CCCNC(=O)c2cnn(-c3ccc(C)cc3)c2C2CCN(C(=O)OC(C)(C)C)CC2)CC1 | u | n | n | n[10.9 µM]
CC(C)(C)OC(=O)N1CCC(c2c(C(=O)NCCN3CCC(Cc4ccccc4)CC3)cnn2-c2cccc(Cl)c2)CC1 | u | u | 20µM | n[10.9 µM]
COc1ccc(NC(=O)Nc2cc(C)ccn2)cc1 | n | 7.9µM | 6.3µM | n
CCCCS(=O)(=O)c1oc(-c2ccc(F)cc2)nc1S(=O)(=O)c1ccccc1 | u | 10µM | 2µM | n[10.9 µM]
C#CCCCO/N=C1/C[C@@H](O)[C@@H](O)[C@@H]2[C@@H]3C(=O)N(C4CCCCC4)C(=O)[C@H]3CC[C@H]12 | x | n[9.22 µM] | n[9.22 µM] | x
SMILES | IkB signaling | p53ts 32C kill | p53ts 39C kill | Imprint erasure
COc1ccc(-n2cc(-c3ccc4c(c3)OCO4)n(CC(=O)Nc3cccc(C)c3C)c2=O)c(OC)c1 | u | n | n | n[10.9 µM]
O=C1c2ccccc2N(Cc2ccc(Cl)cc2)C2=NCCN12 | x | n | n | x
COc1ccc(CCN2CCC(CNC(=O)c3cnn(-c4ccccc4)c3C3CCN(C(=O)OC(C)(C)C)CC3)CC2)cc1 | u | n | 13µM | n[10.9 µM]
COc1ccc2c(c1OC)C(=O)N1c3ccccc3COC21 (stereo unspecified) | n | 13µM | 16µM | n
Cc1cc(C)c(S(=O)(=O)Nc2ccc(-c3ccc(N4CCCCC4)nn3)cc2)c(C)c1 | u | u | 7.9µM | n[10.9 µM]
OCCN1CCN(CCC=C2c3ccccc3Sc3ccc(Cl)cc32)CC1 | n | n | n | n
Cc1cccc(OC(=O)c2cc(-c3ccc4c(c3)OCCO4)on2)c1C | n | 20µM | u | n[10.9 µM]
Cc1ccc(NC(=O)c2ccc(CNS(=O)(=O)c3ccc4c(c3)C(C)(C)C(=O)N4C)cc2)cc1F | n | n | n | n[10.9 µM]
CC(C)C(=O)Nc1cccc(-c2cn3ccsc3n2)c1 | n | u | n | n
Cc1ccc(OC(=O)CSc2nnc(-c3ccc4c(c3)OCO4)o2)cc1 | n | n | n | n[10.9 µM]
COc1ccc(-c2cn3cc(C)ccc3n2)cc1OC | n | 10µM | 13µM | n
CC(=O)n1nc(-c2ccco2)nc1SCc1ccccc1 | n | 13µM | u | n
CC(C)(C)OC(=O)N1CCC(c2c(C(=O)NCCN3CCC(Cc4ccccc4)CC3)cnn2-c2ccc(F)cc2)CC1 | u | u | 25µM | n[10.9 µM]
Cc1cccc(CS(=O)(=O)c2ncc(Cl)c(C(=O)Nc3nc4ccc(F)cc4s3)n2)c1 | u | 16µM | 10µM | n[10.9 µM]
CCOCc1cc(CN2CCN(c3ccccc3OC)CC2)c(O)c2ncccc12 | n | n | 20µM | n[10.9 µM]
